For some of these results: Measured potencies and affinities stand elsewhere.
Assays:
Parameters in all cases: scale not given: direction of the effect not stated beside the values
[1] = biological target: Protein translocase subunit SecA (Escherichia coli (strain K12)) (UniProt P10408); test: Assay to Identify E. coli SecA ATPase Inhibitors; type: functional; settings: 30 µM
[2] = biological target: T1, Ubiquitin-activating enzyme e1, putative (Leishmania donovani (strain BPK282A1)) (UniProt E9BSI1); test: Leishmania donovani Ubiquitin Activating Enzyme (LdE1); type: functional; settings: 30 µM
T1 sequence (whole entry): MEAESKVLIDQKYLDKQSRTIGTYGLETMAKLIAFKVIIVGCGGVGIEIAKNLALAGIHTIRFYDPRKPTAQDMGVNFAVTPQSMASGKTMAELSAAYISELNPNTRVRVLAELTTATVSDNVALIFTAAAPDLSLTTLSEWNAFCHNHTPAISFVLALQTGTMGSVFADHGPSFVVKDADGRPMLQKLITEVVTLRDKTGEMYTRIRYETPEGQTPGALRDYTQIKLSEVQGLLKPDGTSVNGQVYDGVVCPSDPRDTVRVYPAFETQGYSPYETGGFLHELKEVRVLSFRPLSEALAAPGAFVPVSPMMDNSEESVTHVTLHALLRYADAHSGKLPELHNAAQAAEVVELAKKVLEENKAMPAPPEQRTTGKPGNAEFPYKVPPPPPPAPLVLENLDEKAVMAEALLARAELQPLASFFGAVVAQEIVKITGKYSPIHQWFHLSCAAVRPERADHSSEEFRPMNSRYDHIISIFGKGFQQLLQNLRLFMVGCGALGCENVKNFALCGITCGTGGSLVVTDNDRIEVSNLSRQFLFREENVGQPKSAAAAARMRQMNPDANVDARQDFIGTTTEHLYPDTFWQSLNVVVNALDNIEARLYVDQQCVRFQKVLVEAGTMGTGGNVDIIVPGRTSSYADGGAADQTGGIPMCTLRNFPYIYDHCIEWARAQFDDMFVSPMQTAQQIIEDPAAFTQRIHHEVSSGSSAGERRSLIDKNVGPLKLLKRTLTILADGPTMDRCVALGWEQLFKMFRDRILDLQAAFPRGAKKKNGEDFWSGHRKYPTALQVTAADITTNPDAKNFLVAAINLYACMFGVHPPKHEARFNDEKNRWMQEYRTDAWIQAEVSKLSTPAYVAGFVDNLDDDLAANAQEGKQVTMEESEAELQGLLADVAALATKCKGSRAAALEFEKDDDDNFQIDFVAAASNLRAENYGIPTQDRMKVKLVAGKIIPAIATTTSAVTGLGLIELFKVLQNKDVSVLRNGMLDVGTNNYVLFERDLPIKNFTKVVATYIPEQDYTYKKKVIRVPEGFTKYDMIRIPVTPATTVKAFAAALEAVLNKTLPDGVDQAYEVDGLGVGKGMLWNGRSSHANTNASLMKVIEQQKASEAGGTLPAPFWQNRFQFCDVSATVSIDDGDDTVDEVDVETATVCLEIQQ

[3] = biological target: AMP-activated protein kinase, AMPK (Homo sapiens) (UniProt P54646+O43741+P54619+Q9UGJ0+Q9Y478+Q13131+Q9UGI9); test: AMP-dependent Kinase enzyme assay. An in vitro enzyme assay that detects ADP turnover that is directly proportional to AMPK activity. This uses naive AMPK that is activated during the assay with MK-8722; type: functional; settings: 30 µM
[4] = biological target: Sialic acid-binding Ig-like lectin 9 (Homo sapiens) (UniProt Q9Y336); test: Hs-Siglec9 ALPHAscreen SOP 20170721; settings: 10 µM
Sequence of Sialic acid-binding Ig-like lectin 9 (Homo sapiens) (Q9Y336 whole entry): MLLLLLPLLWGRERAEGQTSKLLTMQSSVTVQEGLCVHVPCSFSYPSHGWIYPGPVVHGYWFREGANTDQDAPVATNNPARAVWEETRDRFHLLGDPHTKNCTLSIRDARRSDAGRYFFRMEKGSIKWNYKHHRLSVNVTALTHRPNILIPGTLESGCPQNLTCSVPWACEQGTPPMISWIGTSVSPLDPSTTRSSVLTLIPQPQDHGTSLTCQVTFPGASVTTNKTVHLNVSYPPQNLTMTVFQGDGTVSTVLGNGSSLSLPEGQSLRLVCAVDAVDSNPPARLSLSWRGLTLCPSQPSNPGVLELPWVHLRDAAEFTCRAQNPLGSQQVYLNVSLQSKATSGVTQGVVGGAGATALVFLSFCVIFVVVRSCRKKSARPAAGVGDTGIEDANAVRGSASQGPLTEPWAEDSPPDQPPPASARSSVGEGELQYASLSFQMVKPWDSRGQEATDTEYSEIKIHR

Trypanosoma cruzi = test: Trypanosoma cruzi phosphomannomutase and mannose-1-phosphate guanylyltransferase assay; type: functional; settings: 10 µM
[5] = biological target: T2, Arginase-2, mitochondrial (Homo sapiens) (UniProt P78540); test: in vitro enzyme assay to detect the production of urea directly proportional to the activity of Arginase II; type: functional; settings: 33.3 µM; also: in the data most compounds retested in dose-response had high values
T2 sequence (whole entry): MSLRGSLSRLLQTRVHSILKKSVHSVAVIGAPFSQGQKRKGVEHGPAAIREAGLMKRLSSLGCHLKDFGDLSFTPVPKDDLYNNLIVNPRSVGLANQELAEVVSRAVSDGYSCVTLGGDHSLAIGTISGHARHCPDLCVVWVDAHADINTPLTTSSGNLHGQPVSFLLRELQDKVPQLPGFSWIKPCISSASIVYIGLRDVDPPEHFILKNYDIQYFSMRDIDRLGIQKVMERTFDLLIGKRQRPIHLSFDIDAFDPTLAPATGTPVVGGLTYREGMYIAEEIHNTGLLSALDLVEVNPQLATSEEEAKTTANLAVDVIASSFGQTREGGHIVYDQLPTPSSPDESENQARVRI

[6] = biological target: T3, Proteasome subunit beta (Trypanosoma cruzi) (UniProt O96673); test: Trypanosoma cruzi proteasome chymotrypsin-like activity (TcProtChymo) assay.; also: in the data most compounds retested in dose-response had high values; type: functional; settings: 9.37 µM
T3 sequence (whole entry): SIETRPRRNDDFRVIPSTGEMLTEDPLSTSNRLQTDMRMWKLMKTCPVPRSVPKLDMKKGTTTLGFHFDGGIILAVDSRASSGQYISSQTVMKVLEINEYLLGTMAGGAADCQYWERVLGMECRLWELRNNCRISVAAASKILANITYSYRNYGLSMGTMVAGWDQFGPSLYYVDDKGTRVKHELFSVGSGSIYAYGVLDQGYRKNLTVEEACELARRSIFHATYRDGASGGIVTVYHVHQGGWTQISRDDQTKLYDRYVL

Homo sapiens = organism: Homo sapiens; test: To identify inhibition of the IFN signalling (Jak-Stat) pathway via expression of an eGFP reporter gene under the control of an IFN-stimulated response element (ISRE) containing MxA promoter.; type: functional; settings: 30 µM
[7] = biological target: T4, Tyrosyl-tRNA synthetase, putative (Trypanosoma cruzi (strain CL Brener)) (UniProt Q4DSP6); test: Trypanosoma cruzi tyrosyl tRNA synthetase (TcYRS) _High Tyrosine SOP; type: functional; settings: 30 µM; also: in the data most compounds retested in dose-response had high values
T4 sequence (whole entry): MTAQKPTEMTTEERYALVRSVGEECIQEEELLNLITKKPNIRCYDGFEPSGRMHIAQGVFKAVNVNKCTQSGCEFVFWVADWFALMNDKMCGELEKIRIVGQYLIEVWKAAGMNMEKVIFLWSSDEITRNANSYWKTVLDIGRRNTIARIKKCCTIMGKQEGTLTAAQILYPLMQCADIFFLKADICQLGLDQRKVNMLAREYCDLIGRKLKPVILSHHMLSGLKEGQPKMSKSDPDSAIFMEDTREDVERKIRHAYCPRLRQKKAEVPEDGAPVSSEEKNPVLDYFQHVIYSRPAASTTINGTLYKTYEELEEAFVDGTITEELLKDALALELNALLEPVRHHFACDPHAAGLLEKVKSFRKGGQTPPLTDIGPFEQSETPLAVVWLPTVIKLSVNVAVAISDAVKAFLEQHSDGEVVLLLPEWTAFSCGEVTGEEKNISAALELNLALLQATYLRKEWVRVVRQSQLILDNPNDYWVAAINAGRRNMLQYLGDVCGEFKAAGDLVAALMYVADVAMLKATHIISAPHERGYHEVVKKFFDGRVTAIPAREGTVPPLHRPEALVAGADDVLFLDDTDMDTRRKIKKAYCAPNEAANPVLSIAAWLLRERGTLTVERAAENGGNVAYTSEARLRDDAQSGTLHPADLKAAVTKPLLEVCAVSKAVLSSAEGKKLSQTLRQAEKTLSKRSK

[8] = biological target: T4, Tyrosyl-tRNA synthetase, putative (Trypanosoma cruzi (strain CL Brener)); test: Trypanosoma cruzi tyrosyl tRNA synthetase (TcYRS) SOP; type: functional; settings: 30 µM
[9] = biological target: Chromo domain-containing protein 1 (Saccharomyces cerevisiae (strain ATCC 204508 / S288c) (Baker's yeast)) (UniProt P32657); test: ScCHD-1 Enzyme Inhibition Assay; type: functional; settings: 30 µM; also: in the data most compounds retested in dose-response had high values
Sequence of Chromo domain-containing protein 1 (Saccharomyces cerevisiae (strain ATCC 204508 / S288c) (Baker's yeast)) (P32657 whole entry, the tested form may be a part): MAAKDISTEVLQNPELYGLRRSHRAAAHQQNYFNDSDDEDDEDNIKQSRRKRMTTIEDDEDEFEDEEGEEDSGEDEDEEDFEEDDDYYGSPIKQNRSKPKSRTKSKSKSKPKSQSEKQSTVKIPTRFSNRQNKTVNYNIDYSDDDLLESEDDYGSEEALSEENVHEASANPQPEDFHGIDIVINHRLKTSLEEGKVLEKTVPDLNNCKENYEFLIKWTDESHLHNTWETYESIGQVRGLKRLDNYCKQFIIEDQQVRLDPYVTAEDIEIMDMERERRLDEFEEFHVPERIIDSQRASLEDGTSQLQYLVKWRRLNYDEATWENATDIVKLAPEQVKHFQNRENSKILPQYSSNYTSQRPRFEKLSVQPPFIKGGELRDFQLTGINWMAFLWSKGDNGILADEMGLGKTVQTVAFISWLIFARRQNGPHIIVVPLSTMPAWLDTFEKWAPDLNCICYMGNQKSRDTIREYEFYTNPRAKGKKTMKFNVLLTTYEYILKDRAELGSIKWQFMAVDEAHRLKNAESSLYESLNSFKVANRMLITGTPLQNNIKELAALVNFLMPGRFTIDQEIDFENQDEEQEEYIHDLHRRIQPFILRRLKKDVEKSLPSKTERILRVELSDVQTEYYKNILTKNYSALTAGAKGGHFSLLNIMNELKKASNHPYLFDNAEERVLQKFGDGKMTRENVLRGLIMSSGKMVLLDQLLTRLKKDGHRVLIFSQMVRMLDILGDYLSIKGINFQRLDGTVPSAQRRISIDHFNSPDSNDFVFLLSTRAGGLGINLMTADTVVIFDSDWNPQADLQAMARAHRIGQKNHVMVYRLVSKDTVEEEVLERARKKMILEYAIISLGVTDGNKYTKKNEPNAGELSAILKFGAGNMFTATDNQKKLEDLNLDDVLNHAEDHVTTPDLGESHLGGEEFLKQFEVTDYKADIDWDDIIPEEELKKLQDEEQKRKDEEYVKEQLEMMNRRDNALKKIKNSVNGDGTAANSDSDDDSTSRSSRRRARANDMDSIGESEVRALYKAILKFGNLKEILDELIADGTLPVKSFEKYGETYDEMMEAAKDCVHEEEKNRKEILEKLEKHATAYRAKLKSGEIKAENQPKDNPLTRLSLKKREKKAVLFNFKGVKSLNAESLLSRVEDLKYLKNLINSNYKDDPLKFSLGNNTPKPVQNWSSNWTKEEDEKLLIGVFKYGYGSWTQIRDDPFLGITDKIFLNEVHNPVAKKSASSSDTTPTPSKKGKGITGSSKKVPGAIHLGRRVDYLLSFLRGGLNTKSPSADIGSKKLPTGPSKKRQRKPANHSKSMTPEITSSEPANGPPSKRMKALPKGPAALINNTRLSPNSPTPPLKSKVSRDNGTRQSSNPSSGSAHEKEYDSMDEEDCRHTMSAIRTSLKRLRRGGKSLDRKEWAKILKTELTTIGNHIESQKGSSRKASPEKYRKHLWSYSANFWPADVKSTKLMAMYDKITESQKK

Sequence of Protein translocase subunit SecA (Escherichia coli (strain K12)) (P10408 whole entry): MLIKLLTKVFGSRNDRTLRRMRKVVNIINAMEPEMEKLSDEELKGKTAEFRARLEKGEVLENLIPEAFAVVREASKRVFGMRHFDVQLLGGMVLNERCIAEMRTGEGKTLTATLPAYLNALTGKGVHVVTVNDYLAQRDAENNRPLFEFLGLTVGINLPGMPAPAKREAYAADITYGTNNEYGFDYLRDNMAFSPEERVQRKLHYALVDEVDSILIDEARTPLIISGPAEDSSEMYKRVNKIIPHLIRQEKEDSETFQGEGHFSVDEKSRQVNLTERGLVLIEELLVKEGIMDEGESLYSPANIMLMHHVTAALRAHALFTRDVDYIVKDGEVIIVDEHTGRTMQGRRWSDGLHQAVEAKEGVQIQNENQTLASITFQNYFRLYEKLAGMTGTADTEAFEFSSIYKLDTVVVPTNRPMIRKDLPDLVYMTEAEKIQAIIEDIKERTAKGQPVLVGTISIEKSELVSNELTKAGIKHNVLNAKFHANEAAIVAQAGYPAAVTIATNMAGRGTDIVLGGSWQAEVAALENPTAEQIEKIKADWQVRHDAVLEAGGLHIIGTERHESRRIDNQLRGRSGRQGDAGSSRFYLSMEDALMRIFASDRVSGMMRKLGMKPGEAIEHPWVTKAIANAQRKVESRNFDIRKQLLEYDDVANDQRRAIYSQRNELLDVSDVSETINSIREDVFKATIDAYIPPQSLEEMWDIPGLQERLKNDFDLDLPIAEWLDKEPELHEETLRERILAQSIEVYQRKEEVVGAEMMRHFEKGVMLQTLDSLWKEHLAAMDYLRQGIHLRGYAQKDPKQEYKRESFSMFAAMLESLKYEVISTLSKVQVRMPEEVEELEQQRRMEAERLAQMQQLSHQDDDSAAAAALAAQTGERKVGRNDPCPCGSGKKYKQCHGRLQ

Structure (SMILES) | Percent Effect [1] [%] | Percent Effect [2] [%] | Percent Effect [3] [%] | Percent Effect [4] [%] | Percent Effect (Trypanosoma cruzi) [%] | Percent Effect [5] [%] | Percent Effect [6] [%] | Percent Effect (Homo sapiens) [%] | Percent Effect [7] [%] | Percent Effect [8] [%] | Percent Effect [9] [%]
CSC(C)C(=O)N1CCCN(Cc2cnn(C(C)C)c2)CC1 (stereo not given) | 1.59 | 21.6 | -6.76 | -4.41 | -10.3 | 2 | 19.1 | 7.04 | 8.37 | 11.1 | -4.54
CCC(CNC(=O)c1ccc(Br)o1)N1CCc2ccccc2C1 (stereo not given) | -2.45 | -2.7 | -0.754 | 2.18 | 2.51 | -2.38 | 10.9 | 11.9 | 0.529 | -4.88 | -2.21
COCc1nn(C(C)C)c2c1CCN(Cc1cccs1)C2 | -0.481 | 11 | 1.5 | 8.32 | 0.198 | -0.798 | 12.4 | -11.8 | 7.29 | 16.1 | -1.6
CC(C)(C)c1noc(CN2CCN(C(=O)c3cccs3)CC2)n1 | -2.39 | 10.4 | 4.2 | -5.86 | -4.68 | 4.27 | 10.3 | 19.4 | 7.77 | 14.6 | -7.8
Cc1nc(N2CCN(C(=O)C(C)(C)C)CC2)cc(-n2cnc(C)c2C)n1 | -3.24 | 10.4 | 2.15 | 6.33 | 6.2 | -44.1 | 22.3 | 4.66 | 3.23 | 8.64 | -4.66
CC(=O)N1CCN(CCNS(=O)(=O)c2ccc(C)c(F)c2)CC1 | -5.17 | 18.4 | -1.98 | -13.7 | 3.41 | 1.18 | 7.96 | 3.39 | -1.06 | 13 | -13.1
O=C(c1cnc(-c2ccco2)s1)N1CCCC1Cn1cccn1 (stereo not given) | -4.62 | 3.8 | 8.45 | 0.321 | 2.97 | 1.5 | 9.09 | 13 | 7.29 | 5.06 | 0.437
Cc1nc(CN2CCCC(NCc3ccsc3)C2)no1 (stereo not given) | 1.07 | 18.2 | -3.38 | -6.19 | -7.3 | 4.63 | 16.1 | 20.4 | 4.85 | 12.2 | -8.54
CS(=O)(=O)NC1CCCN(C(=O)NCc2cc[nH]n2)C1 (stereo not given) | -5.06 | -31.2 | -5.48 | -13.5 | 5 | -6.11 | 17.1 | -0.514 | 8.57 | 21.2 | -16.2
COCc1ccc(CN2CCC(O)(Cn3ccc4ncccc43)CC2)o1 | -1.21 | 2.67 | -2.95 | 1.83 | 5.51 | 0.233 | 9.07 | 7.16 | 2.13 | 3.85 | -6.45
Cc1nc([C@@H]2C[C@@H]3CCN(C(=O)c4ccnnc4)C[C@H]3O2)sc1C | -3.66 | 18.2 | -2.5 | -0.581 | 5.42 | 1.94 | 14.4 | 16.5 | 4.23 | 16.7 | -7.55
CCC1CN(CCC(=O)N(C)C)CCN1CCOC (stereo not given) | -1.46 | 16.2 | -11.9 | 3.32 | 2.74 | -0.401 | 5.04 | -13.9 | 8.37 | 25.9 | -3.8
CC(NC(=O)N(C)Cc1ccncc1)c1nncn1C (stereo not given) | -3.28 | 20.8 | 3.42 | 21 | 2.43 | 22.5 | 13.2 | -6.33 | 1.05 | 15.4 | -7.53
CS(=O)(=O)NCC1CCCN(C(=O)Nc2ccccc2Cl)C1 (stereo not given) | -1.65 | 13.2 | 8.6 | 0.518 | 1.66 | -5.92 | 15.2 | 29.4 | 7.45 | 18.2 | -7.52
CCn1cc(CN2CCC(c3nnc(CN(C)C)n3CC)CC2)cn1 | 0.381 | 10.4 | 3.2 | 6.14 | -4.03 | -1.38 | 14 | 4.82 | 2.15 | 6.17 | 0.0159
Cc1noc(C(C)C)c1C(=O)N1CCCN(Cc2cscn2)CC1 | -4.04 | 18.2 | -1.96 | -7.63 | 2.25 | -0.632 | 15.6 | 0.184 | 7.62 | 21.2 | -23.9
CC1=N[C@@]2(CC[C@@H]3CN(CC(=O)N(C)C)C[C@@H]32)C(=O)N1CC(C)C | 3.62 | 12 | 42.2 | 1.63 | -8.25 | -20.6 | 9.43 | 24.2 | 1.06 | 0 | -8.72
O=C(CN1CCC(c2ccnn2CCO)CC1)NCC1CC1 | -2.3 | 17.7 | -5.47 | 0.194 | 2.36 | 0.76 | 6.96 | -2.19 | 8.37 | 29.1 | -5.59
CC(=O)N1CCn2c(C(=O)N(C)C)cnc2C1 | -2.73 | 5.33 | 9.01 | -0.782 | -1.77 | -3.03 | 1.32 | 5.39 | 3.19 | 6.41 | -2.05
Cc1[nH]ncc1CCCNC(=O)Nc1ccc(C#N)cc1 | -1.53 | 5.41 | 8.53 | 1.92 | 3.28 | 2.38 | 7.41 | 15.2 | 7.94 | 9.76 | -1.92

Source: ChEMBL document CHEMBL3988442, “University of Dundee, Small-Polar-MMV Screening Library” (2021)
